# From PubChem BioAssay (EPA / NIEHS)
# Some structures have more than one record in an assay (separate samples or runs), and their calls can disagree. Activity calls are given as the source filed them. The calls were made as follows: active = hit-call score of the fitted dose curve at least 0.9, where 1 is the maximum; inactive = score below 0.9.
# How the values were obtained:
# [1] = ATG_CRE_CIS: Attagene CIS-FACTORIAL HepG2 Assay for human cAMP Responsive Element (CRE) binding protein 3 (AID 2282926); conditions: HepG2 CRE cis-reporter, Attagene multiplexed mRNA; actives raise or lower the signal
# Outline: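 We dosed HepG2 cells bearing multiple cis-promoter reporter units for 24 h and measured reporter mRNA by RT-PCR with capillary electrophoresis detection. Bidirectional concentration-response fitting used DMSO as negative control.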
# [2] = biological target: CCAAT/enhancer-binding protein beta (Homo sapiens) (UniProt P17676); experiment: ATG_C_EBP_CIS: Attagene CIS-FACTORIAL HepG2 Assay for human CCAAT/Enhancer Binding Protein (C/EBP) beta (AID 2282927); conditions: HepG2 Attagene cis-factorial transcription factor reporter; actives raise or lower the signal
# CCAAT/enhancer-binding protein beta (Homo sapiens), sequence (P17676 whole entry, looked up): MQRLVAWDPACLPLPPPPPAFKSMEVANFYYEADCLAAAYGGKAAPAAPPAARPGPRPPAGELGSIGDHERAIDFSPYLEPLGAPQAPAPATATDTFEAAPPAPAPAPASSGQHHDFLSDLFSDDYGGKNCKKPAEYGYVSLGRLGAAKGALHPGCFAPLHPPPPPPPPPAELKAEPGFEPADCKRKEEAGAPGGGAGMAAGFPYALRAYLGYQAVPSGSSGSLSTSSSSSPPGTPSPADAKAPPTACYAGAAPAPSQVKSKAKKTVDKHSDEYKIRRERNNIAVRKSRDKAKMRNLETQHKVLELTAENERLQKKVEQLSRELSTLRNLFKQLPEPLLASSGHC
# Outline: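 HepG2, transient MRTU transfection, 24 h treatment. RT-PCR plus CE fluorescence; DMSO negative control, bidirectional fit.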
# [3] = ATG_CMV_CIS: Attagene CIS-FACTORIAL HepG2 Assay for human CMV (Internal Marker) (AID 2282928); conditions: HepG2 CMV promoter reporter, transcription factor profiling; actives raise or lower the signal;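 also: endpoint acts as a background internal control marker rather than a target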
# Outline: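 Cell system: HepG2, transiently transfected multiple reporter units under cis promoters. Exposure: 24 h. Detection: RT-PCR, FAM labeling, HpaI digestion, capillary electrophoresis. Analysis: bidirectional, DMSO baseline.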
SMILES,AC50 [1],outcome [2],outcome [3],outcome [1],AC50 [3]
OCCN1CN(CCO)CN(CCO)C1,145 µM (active),inactive,inactive,,
OCC(F)(F)C(F)(F)C(F)(F)C(F)(F)C(F)(F)C(F)(F)C(F)(F)C(F)(F)C(F)(F)C(F)(F)C(F)(F)F,,inactive,inactive,inactive,
O=c1cc(-c2ccccc2)oc2ccc3ccccc3c12,,inactive,inactive,inactive,
O=C1Cc2ccccc2N1c1c(Cl)cccc1Cl,,inactive,inactive,inactive,
Oc1ccc(Cc2ccccc2O)cc1,,inactive,inactive,inactive,
CCCC=O,,inactive,inactive,inactive,
CCCCc1ccc2ccccc2c1S(=O)(=O)O,,inactive,inactive,inactive,
O=C(OC(=O)C(F)(F)C(F)(F)F)C(F)(F)C(F)(F)F,,inactive,inactive,inactive,
NCCN,,inactive,inactive,inactive,
CCC(C)c1ccccc1O (configuration not stated),,inactive,inactive,inactive,
CC(C)(O)C(=O)c1ccccc1,,inactive,inactive,inactive,
COC1=CC(=O)C[C@@H](C)[C@]12Oc1c(Cl)c(OC)cc(OC)c1C2=O,130 µM (active),inactive,,,138 µM (active)
C[C@]12CC[C@@H]3c4ccc(O)cc4CC[C@H]3[C@@H]1C[C@@H](O)[C@@H]2O,,inactive,inactive,inactive,64.6 µM (active)
NNC(=O)CCCCC(=O)NN,,inactive,inactive,inactive,
FC1(F)C=CC(F)(F)C1(F)F,,inactive,inactive,inactive,
CC(C)CCOCCC(C)C,,inactive,inactive,inactive,
O=P(O)(O)CCC(F)(F)C(F)(F)C(F)(F)C(F)(F)C(F)(F)C(F)(F)C(F)(F)C(F)(F)F,,inactive,inactive,inactive,
